Screens as filed in PubChem BioAssay.
COUP-TFII inh: NR2F2 transcriptional activity inhibitors, primary screen, cell-based, luciferase reporter, HEK293T, luminescence; inhibition, % at 8.6 µM; AID 686940, 2013; HEK293T NGFI-A luciferase reporter; 370,000 compounds, 0.7% hits;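 active = inhibition above a per-plate cutoff, mean inhibition of test wells between control levels plus 3 SD, cut at about 38% in these data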;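 note: cells cotransfected with COUP-TFII expression vector driving the NGFI-A reporter; 0% = median of COUP-TF2 test wells and 100% = reporter-only cells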
SRC2 inh: inhibition of GAL4-SRC2 driven luciferase reporter, primary screen, SRC2 inhibitor project, cell-based, luminescence | Nuclear receptor coactivator 2 (Homo sapiens), Q15596 | HEK293 GAL4-SRC2 luciferase reporter | inhibition, % at 9 µM | 370,000 compounds, 0.17% hits | AID 651957, 2012;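 active = inhibition above the mean inhibition of all tested compounds plus 3 SD, set per campaign, cut at about 52% in these data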;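 note: 0% = DMSO treated cells and 100% = cells given Gossypol at 36 µM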
NCOA1 inh: SRC1 coactivator transcriptional activity inhibitors, primary screen, cell-based, luminescence | AID 588354, 2011 | HEK293 GAL4-SRC1 luciferase reporter | inhibition, % at 3.6 µM | 360,000 compounds, 0.12% hits | Nuclear receptor coactivator 1 (Homo sapiens), Q15788;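 active = inhibition above the campaign mean plus 3 SD, with each screening campaign given its own cutoff, cut at about 60% in these data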;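 note: 0% = DMSO treated cells and 100% = gossypol at 36 µM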
Target sequence (Q15788 whole entry, looked up, the tested form may be a part): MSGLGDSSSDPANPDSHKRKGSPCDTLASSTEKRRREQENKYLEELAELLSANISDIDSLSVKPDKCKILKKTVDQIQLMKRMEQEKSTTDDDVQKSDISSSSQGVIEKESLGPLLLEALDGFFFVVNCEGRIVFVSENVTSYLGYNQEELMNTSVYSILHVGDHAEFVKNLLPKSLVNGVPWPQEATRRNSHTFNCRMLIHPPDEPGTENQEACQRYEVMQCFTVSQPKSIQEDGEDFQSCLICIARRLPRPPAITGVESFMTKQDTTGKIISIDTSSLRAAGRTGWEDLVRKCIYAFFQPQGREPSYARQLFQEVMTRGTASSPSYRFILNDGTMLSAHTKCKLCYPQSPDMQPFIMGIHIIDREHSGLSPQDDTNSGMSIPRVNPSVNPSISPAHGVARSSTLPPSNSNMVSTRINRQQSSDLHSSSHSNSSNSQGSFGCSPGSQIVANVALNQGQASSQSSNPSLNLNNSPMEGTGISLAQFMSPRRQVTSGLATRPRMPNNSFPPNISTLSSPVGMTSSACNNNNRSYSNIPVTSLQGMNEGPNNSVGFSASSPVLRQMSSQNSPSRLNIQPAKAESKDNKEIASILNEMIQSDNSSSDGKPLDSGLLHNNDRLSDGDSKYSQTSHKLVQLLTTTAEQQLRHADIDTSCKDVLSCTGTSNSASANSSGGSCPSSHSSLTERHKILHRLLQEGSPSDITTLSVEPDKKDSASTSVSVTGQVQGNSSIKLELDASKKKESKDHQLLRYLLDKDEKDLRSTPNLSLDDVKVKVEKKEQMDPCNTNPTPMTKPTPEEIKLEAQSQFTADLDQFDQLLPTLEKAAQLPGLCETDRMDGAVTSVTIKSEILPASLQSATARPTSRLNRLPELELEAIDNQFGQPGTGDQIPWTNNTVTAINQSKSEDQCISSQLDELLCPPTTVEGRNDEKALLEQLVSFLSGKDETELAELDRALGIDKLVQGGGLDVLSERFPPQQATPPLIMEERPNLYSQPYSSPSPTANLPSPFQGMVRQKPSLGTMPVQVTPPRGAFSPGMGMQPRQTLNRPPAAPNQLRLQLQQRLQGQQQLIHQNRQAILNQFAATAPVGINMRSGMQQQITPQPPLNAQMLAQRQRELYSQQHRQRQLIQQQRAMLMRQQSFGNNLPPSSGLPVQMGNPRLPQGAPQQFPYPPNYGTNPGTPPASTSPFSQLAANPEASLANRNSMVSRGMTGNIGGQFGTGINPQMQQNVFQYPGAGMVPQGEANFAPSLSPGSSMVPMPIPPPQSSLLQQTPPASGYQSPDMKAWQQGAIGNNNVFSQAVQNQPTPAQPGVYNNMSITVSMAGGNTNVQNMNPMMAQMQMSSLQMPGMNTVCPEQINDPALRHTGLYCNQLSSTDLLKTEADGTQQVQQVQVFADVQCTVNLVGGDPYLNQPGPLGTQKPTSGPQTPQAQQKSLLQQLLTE
NCOA3 inh: SRC3 coactivator transcriptional activity inhibitors, primary screen, cell-based, luminescence; HEK293 GAL4-SRC3 luciferase reporter; 360,000 compounds, 0.17% hits; inhibition, % at 3.6 µM; Nuclear receptor coactivator 3 (Homo sapiens), Q9Y6Q9;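 active = inhibition above a per-campaign cutoff, the mean of all compounds plus 3 SD, cut at about 60% in these data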;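 note: 0% = DMSO-treated cells and 100% = gossypol-treated cells at 36 µM; higher means less SRC3-driven luciferase light from the GAL4 reporter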
GalR3 antagonist: GalR3 antagonists in HEK293 cells, primary screen, cell-based, fluorescence readout | HEK293 GalR3-CNG cAMP membrane potential fluorescence; galR3 body fused to GalR1 C-terminus | inhibition, % at 3 µM | 360,000 compounds, 0.44% hits;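 active = inhibition above the screen-wide average plus 3 SD, cut at about 13% in these data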;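 note: forskolin and galanin both at EC90 stimulate the cells; cAMP rise reported by CNG channel membrane potential dye signal; 0% = forskolin plus galanin with DMSO and 100% = forskolin alone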
LRH-1 inv ag: LRH-1 (NR5A2) inverse agonists, primary screen, cell-based, luminescence, HEK293T, StAR-luciferase reporter; Nuclear receptor subfamily 5 group A member 2 (Homo sapiens), O00482; LRH-1 transfected, 24 h; inhibition, % at 3.6 µM; 360,000 compounds, 0.13% hits; AID 602396, 2012;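 active = inhibition above the mean inhibition of all tested compounds plus 3 SD, cut at about 73% in these data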;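 note: 0% = DMSO wells and 100% = reporter-only cells lacking LRH-1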
GalR3 antag conf: GalR3 antagonist hit confirmation, cell-based, fluorescence, triplicate. shares compounds with GalR3 antagonist. 1,600 compounds, 59% hits. AID 652245, 2013. HEK293 GalR3 CNG cAMP biosensor, membrane potential fluorescence; galR3 fused to GalR1 carboxy tail; challenged with forskolin and galanin at EC90. inhibition, % at 3 µM;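 active = inhibition above the primary screen's cutoff, the mean inhibition of all screened compounds plus 3 SD, cut at about 13% in these data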;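 note: 0% = forskolin plus galanin and 100% = forskolin alone with DMSO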
HEK-CNG parental: nonspecific cAMP agonists in parental HEK-CNG cells, counter-screen for GalR3 antagonist project, cell-based, fluorescence, high throughput. shares compounds with GalR3 antagonist. activation, % at 3 µM. 1,600 compounds, 10% hits. HEK293-CNG parental cells, cAMP membrane potential fluorescence; normalised: DMSO wells 0%, forskolin wells 100%. AID 652268, 2013; in the data active = activation above about 1.3%
Gal4-VP16 ctr: Gal4-VP16 luciferase reporter inhibitors, counter-screen for COUP-TFII antagonist project, cell-based, luminescence, HEK293; shares compounds with COUP-TFII inh; inhibition, % at 8.5 µM; 2,500 compounds, 25% hits; in the data active = inhibition above about 13%
NR2F2 inh conf: NR2F2 transcriptional activity inhibitors, confirmation, cell-based, luciferase reporter, HEK293, triplicate. AID 687008, 2013. 2,500 compounds, 45% hits. HEK293 NGFI-A luciferase reporter, luminescence. inhibition, % at 8.5 µM. shares compounds with COUP-TFII inh;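 active = mean inhibition over three repeats above a set limit taken from the earlier primary screen, cut at about 38% in these data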;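 note: 100% = cells given the luciferase reporter alone without the COUP-TF2 vector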
Active calls of the source: *; x = no result shown. Most compounds without a hit are left out; they make up all but 1.1% or so of the library.

SMILES	COUP-TFII inh	SRC2 inh	NCOA1 inh	NCOA3 inh	GalR3 antagonist	LRH-1 inv ag	GalR3 antag conf	HEK-CNG parental	Gal4-VP16 ctr	NR2F2 inh conf
Cc1cc(C(=O)NC2CCCc3c2cnn3-c2ccc(C(C)(C)C)cc2)nn1C (configuration not stated)	64.0*	12.3	2.1	32.5	97.0*	20.3	106.2*	-0.5	3.4	70.7*
CCN1/C(=C/c2sc(-c3ccccc3C)c[n+]2C)Sc2ccccc21	90.4*	35.4	42.5	79.7*	50.5*	90.0*	72.2*	2.2*	16.2*	86.4*
O=C1/C(=C/c2cccnc2)CC/C1=C\c1cccnc1	-3.3	9.0	-36.2	8.0	-4.0	11.2	x	x	x	x
COC(=O)C12C=C3CC(C)=C3C(=O)N1Cc1[nH]c3ccccc3c1C2 (configuration not stated)	-8.3	-11.1	x	x	x	x	x	x	x	x
CN(C)c1ccc(C=Cc2nccc3ccccc23)cc1	2.9	5.5	-82.6	-75.0	-2.1	-74.2	x	x	x	x
Cc1c(C(=O)NCc2ccc(C(C)C)cc2)sc(=O)n1Cc1ccc(S(=O)(=O)N(C)C)cc1	67.8*	-1.1	20.2	30.8	37.4*	32.2	28.4*	-0.4	7.4	64.0*
Cc1c(C(C)C)c(=O)n(-c2ccc(S(=O)(=O)NC3CCCCC3)cc2)n1C	62.1*	7.3	20.8	28.3	41.1*	43.5	51.4*	-0.1	-0.7	38.6*
Cc1oc(-c2ccc(Cl)cc2)nc1CS(=O)CC(=O)NCCCN1CCN(Cc2ccccc2)CC1 (configuration not stated)	61.9*	30.8	35.2	31.5	68.5*	34.1	109.6*	2.0*	7.6	64.6*
COc1ccc(CCC(=O)Nc2ccc(Cl)c(S(=O)(=O)N3CCCC3)c2)cc1	59.2*	21.1	31.4	18.5	66.5*	27.0	111.9*	-0.5	-1.5	37.7*
COC(=O)C[C@H]1CC[C@H]2[C@H](COc3ccc(NS(=O)(=O)c4cccc(F)c4)cc3C(=O)N2C)O1	-10.8	-14.9	x	x	x	x	x	x	x	x
O=S(=O)(NCc1ccncc1)c1ccc(Br)s1	63.4*	19.9	32.6	22.6	104.8*	27.7	116.3*	-0.1	6.7	53.8*
CCN(CC)C(=O)CC[C@H]1CC[C@]2(CCCN(C(=O)c3ccc4ccccc4n3)C2)O1	-4.8	-24.1	x	x	x	x	x	x	x	x
Cc1cc(Cl)c(S(=O)(=O)N2CCCCCC2)cc1OCC(=O)NC1CCCCC1	-5.6	-15.8	7.8	0.4	6.4	13.4	x	x	x	x
C=CCc1cccc(CNc2cnc3ccccc3c2)c1O	46.6*	26.6	4.4	-11.7	59.9*	16.4	89.5*	-1.2	-53.5	25.4
CC(C)c1ccc(CN2CCN(C(=O)CSc3nnnn3C3CC3)CC2)cc1	63.3*	25.9	20.1	17.6	96.7*	27.5	106.5*	-0.3	0.9	50.6*
C#CCNC(=O)C[C@H]1C[C@@]2(C(=O)OC)C(=C[C@H](C(C)(C)C)O[C@@H]2C)N(Cc2cccc3ccccc23)C1=O	-11.8	3.5	x	x	x	x	x	x	x	x
Cc1ccc(-c2nc(C3CCCN(S(=O)(=O)c4cccs4)C3)no2)cc1 (configuration not stated)	-8.2	-11.4	x	x	x	x	x	x	x	x
Cc1nn(C)c(Cl)c1NC(=O)OCc1ccc(Cl)cc1Cl	53.2*	33.7	11.4	24.3	96.1*	28.7	20.9*	-0.1	4.1	31.5
Cc1cc(/C=N/n2cnnc2)c(C)n1-c1ccc(OCc2ccc(Cl)cc2)cc1	68.1*	29.8	16.5	23.0	41.4*	43.9	63.5*	0.7	41.5*	88.3*
CSc1ccc(C(=O)C2CCCN(C(=O)CCc3c(C)nn(C)c3C)C2)cc1 (configuration not stated)	58.4*	19.7	7.0	11.3	86.3*	24.8	94.8*	-0.1	-2.1	33.6
CC(=O)c1ccc(NCCCN2CCC(C(O)(c3ccccc3)c3ccccc3)CC2)cc1	-14.6	-2.4	x	x	x	x	x	x	x	x
COC(=O)C1CN(Cc2ccc(Cl)cc2)CCS(=O)(=O)N1Cc1cn(Cc2ccccc2)nn1 (configuration not stated)	2.0	-6.0	x	x	x	x	x	x	x	x
CCCCCCCn1c2c(c(=N)c3c1CCC3)CCCC2	78.6*	32.9	44.2	79.3*	31.3*	84.1*	43.7*	6.0*	16.7*	81.9*
COc1cccc(OCCn2cc(C(C)=O)c3ccccc32)c1	48.6*	25.2	26.2	25.5	26.8*	14.1	20.8*	0.2	3.5	42.8*
CC1CCCN(S(=O)(=O)c2cc(C(=O)NCc3ccco3)ccc2Cl)C1 (configuration not stated)	18.5	-23.5	-9.1	0.1	-6.5	-1.0	x	x	x	x
SMILES	COUP-TFII inh	SRC2 inh	NCOA1 inh	NCOA3 inh	GalR3 antagonist	LRH-1 inv ag	GalR3 antag conf	HEK-CNG parental	Gal4-VP16 ctr	NR2F2 inh conf
Cc1cccc(Cl)c1NC(=O)N1CCN(c2ccnc3cc(Cl)ccc23)CC1	0.9	-8.9	18.9	25.2	-8.7	0.2	x	x	x	x
C=CC[n+]1c(/C=C2\C=Cc3cc(C)ccc3N2CC)ccc2ccccc21	75.1*	15.6	26.9	71.0*	45.2*	89.4*	64.2*	6.1*	17.7*	75.6*
O=C(O)CCC(=O)Nc1ccc(N=Nc2ccccc2)cc1	x	x	-14.1	0.2	x	-6.1	x	x	x	x
c1ccc(-n2c(SCc3cccc4ccccc34)nnc2-c2ccccn2)cc1	11.2	6.1	x	x	x	x	x	x	x	x
C#CCNC(=O)C[C@H]1C[C@@]2(C(=O)OC)C(=C[C@H](COCc3ccccc3)O[C@@H]2C)N(CCCCCCCC)C1=O	0.6	-5.0	x	x	x	x	x	x	x	x
Cc1cc(C)nc(/N=C(\N)Nc2ccc(CC(=O)OC(C)C)cc2)n1	50.8*	5.0	31.1	19.4	86.3*	29.7	57.9*	1.4*	1.2	18.3
